Test results as given in PubChem BioAssay (EPA / NIEHS).
Inconclusive results are not listed. Activity calls are given as the source filed them. Rule for the calls: active = hit-call score of the fitted dose curve at least 0.9, where 1 is the maximum; inconclusive = response in the unintended direction; inactive = score below 0.9.

experiment: CCTE_Shafer_MEA_dev_active_electrodes_number: CCTE's Neural Network Formation Assay for Number of Active Electrodes, Shafer Lab (AID 2284040);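 for AC50: potency for loss of active electrodes versus DMSO so lower counts are hits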
Protocol: CCTE_Shafer_MEA_dev assay is conducted using Axion Biosystems 48 well microelectrode array (MEA) plates and Maestro recording system. Each well of the MEA plate contains a grid of 16 microelectrodes embedded in the culture surface. Electrically active cells, such as neurons, can be cultured over the electrodes, and electrical activity in these cells can be recorded extracellularly. The spontaneous firing of neurons is captured from each electrode on a microsecond timescale providing both temporally and spatially precise data. […] The CCTE_Shafer_MEA_dev assay uses primary cultures of rat cortical neurons. Recordings are made on days post-plating 5, 7, 9 and 12. As these cultures mature over time, neural networks develop functional activity and form cohesive networks in which electrical activity can be highly coordinated. CCTE_Shafer_MEA_dev_active_electrodes_number is 1 of 19 assay components of the CCTE_Shafer_MEA_dev assay. It measures the number of electrodes in a well with a mean firing rate of at least 5 spikes (action potential firings) per minute during a recording in a microelectrode array (MEA) using Axion Biosystems Maestro 768 channel amplifier with the AxIS adaptive spike detector. To collapse across multiple recordings made on days post-plating 5, 7, 9 and 12, the trapezoidal area-under-the-curve of the component is calculated.Data from the assay component CCTE_Shafer_MEA_dev_active_electrodes_number was analyzed into 1 assay endpoint. This assay endpoint, CCTE_Shafer_MEA_dev_active_electrodes_number, was analyzed in the negative analysis fitting direction relative to DMSO as the negative control and baseline of activity. Using a type of functional reporter, gain or loss-of-signal activity can be used to understand electrical activity.
On the day prior to culture, each well was coated thoroughly with 150 uL of 0.05% polyethyleneimine (PEI, Sigma Cat P3143) in 50 mM HEPES (Sigma Cat H7523) at a pH of 8. The plate was incubated at 37C for one hour. PEI was rinsed out with 500 uL of sterile water three times. Plates were stored at 4C until the day of culture. This culture was plated at a seeding density of 1.5 x 10^5 cells/well on a 48-well MEA plate, prepared as described above. Cells were administered via a 25 uL media/laminin ([…]; Sigma Cat L2020-1MG) drop directly onto the microelectrode array, as adding the cells with the laminin results in better attachment than pre-coating with laminin. After 2 hours, an additional 475 uL of cortical media was added and the cells returned to the incubator. Exposure starts at day 0 of plating and is continued over twelve days of network development until the experiment is terminated. Cells are fed with fresh medium on DIV 5 and 9, following the recordings on those days. The entire volume of media in the well is exchanged and any vehicle or compound treatment is renewed. Complete details are found in OP-NHEERL/ISTD/SBB/TJS/2015-03-r0 (available on request, email shafer.tim@epa.gov). Measurement of the electrical activity is non-invasive, and recordings can be made from the same plate over multiple different days of the culture. In cortical neurons, this allows for the measurement of extracellular action potentials over the period during which networks form in the MEA plate.

Structure (SMILES)	outcome	AC50
C=CCOC(F)(C(F)(F)F)C(F)(F)F	inactive	–
Cc1cc(C(F)(C(F)(F)F)C(F)(F)F)ccc1NC(=O)c1cccc(I)c1C(=O)NC(C)(C)CS(C)(=O)=O	–	11.3 µM (active)
FC(F)OCC(F)(F)C(F)(F)F	inactive	–
CCOCn1c(-c2ccc(Cl)cc2)c(C#N)c(Br)c1C(F)(F)F	–	4.74 µM (active)
O=S(=O)(F)C(F)(F)C(F)(F)C(F)(F)C(F)(F)F	inactive	–
CC(C)[C@@H](Nc1ccc(C(F)(F)F)cc1Cl)C(=O)OC(C#N)c1cccc(Oc2ccccc2)c1 (stereo partly specified)	–	14.5 µM (active)
CNC(=O)CSP(=O)(OC)OC	inactive	–
CC1(C)[C@H](C(=O)O[C@H](C#N)c2cccc(Oc3ccccc3)c2)[C@@H]1/C=C(\Cl)C(F)(F)F	–	12.9 µM (active)
Cc1ccccc1OP(=O)(Oc1ccccc1C)Oc1ccccc1C	–	20.2 µM (active)
NC(=O)c1ccc(N)nc1	–	6.3 µM (active)
OC(Cc1ccccc1Cl)(Cn1[nH]cnc1=S)C1(Cl)CC1 (stereo unspecified)	–	37.1 µM (active)
